Data from the supplement of paper PMC6555819.

Each sequence was assayed on RARb:RXRa (NR concentration 270 nM, RXRa partner concentration 90 nM) (assay: PBM binding z-score (relative to random genomic background probes); higher = stronger binding; sequences stand for … in GC…GCGATTGACAGCGTAGAATGAAGG).
How it was run: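 On custom Agilent 4×180K arrays, double-stranded probes with 34-nt variable regions carried direct-repeat seeds, single-nucleotide variants, half-site ablations or random human genomic background. Ligand-free nuclear receptor dimers were applied for 1 h, and binding was read with antibodies against each partner (one per run). Binding z-scores come from regression-normalized fluorescence, with the random background probes as reference.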

| Sequence | PBM binding z-score |
| --- | --- |
| TTACCAACGTGAAAGGTCGTTGATGCACGCCTTG | 1.66 |
| CCTACTGCGCCACGAAAGGTCATTGATTCAGTGA | 3.86 |
| TCATATAGGTAAACGTGAAAGTCGAACGATATGA | 0.3 |
| GGAACGAGGGCAAAGTTGATAGCATCTGTCGACG | 2.37 |
| CCTAGCAGGCCAATCTGGGTGACTCAAGGCTTGA | 0.0785 |
| TCTGCTGGGTCAGTTGGTCAGCTAACGAGCTGCC | 3.19 |
| CCTACTAGGTCATGGTCAGCTAATCTACAGTATG | 3.92 |
| TCTGTTAGTTGAAGGGCAACCGACGAGTCCGTTT | 1.65 |
| TCGGCTAGGTCAACGATGGTCAGCTAATCTGCTA | 3.97 |
| AGAATGAGGTTAATAAGATCAGGGAATTGCGGTC | 1.58 |
| AGAACGAGGGCAATGAGTTGATAGTACGGGTGGC | 2.11 |
| AGTCAAAGTTCATCTAGGGAACGTAAGATATGCT | 4.92 |
| ATAACGAGGGCACGCTGAGTTGATAGCAGAGTAG | 2.61 |
| ATCTGTAGGTAACCAAGTTCAGTGAATGCCGAAC | 1.08 |
| AGAACGAGGGCACGCTGAGTTGAGAGCAGAGTAG | 2.54 |
| CTCGAAAGGTCGTGCTGAGGTGAGTATACCAAAC | 3.93 |
| CAAACTAGGTCCAGAGGTCAAAGTCCGCTTCCCG | 4.11 |
| CGTCCAAGGTCAAAGGTCAGTGACGAGATGACGG | 5.86 |
| GGAACGAGGGCAAAGTTGATAGAATCTGTCGACG | 2.32 |
| TCTTGTAGATCAATAGAGGATAAGAAAGTGCGCT | 0.029 |
| CGAACCAGGTCAAGGACAGTGAATCTCCGCACGC | 4.04 |
| CCGGCTAGGTCATGGTCAGCTAATCTACAGTATG | 3.91 |
